Over roughly 35,000 sequences, “fluorescence intensity (a.u.)” has its median near 10,000; the highest 2% begin near 52,000. The sample holds the highest values, similar sequences and a random draw of the others, so the mix is not that of the screen.
Molecular target: T1, OsWOX13 (Oryza sativa, UniProt Q5QMM3 1-267)
T1 sequence: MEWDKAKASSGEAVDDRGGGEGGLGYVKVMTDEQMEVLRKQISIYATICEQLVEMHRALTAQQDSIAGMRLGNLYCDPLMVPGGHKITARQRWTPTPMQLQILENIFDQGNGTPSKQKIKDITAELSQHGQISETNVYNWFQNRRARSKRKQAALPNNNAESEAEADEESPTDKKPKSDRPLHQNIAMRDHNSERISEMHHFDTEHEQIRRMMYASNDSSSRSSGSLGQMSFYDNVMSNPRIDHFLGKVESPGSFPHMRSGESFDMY
Test: protein-binding microarray (RPBM); PBS, 2% BSA, 51.3 ng/ul salmon testes DNA, 50 uM zinc acetate, 200 nM TF, 25 C, 1 h; high values mean tight binding
Conditions: protein: recombinant; tags: N-terminal polyhistidine and DsRed monomer fusion (pET32a); label: CyDye5-dUTP incorporated in the synthesized complementary strand; 3' TTTTT single-stranded linker to array surface; dsDNA, one strand shown
In short: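 Transcription factors, each fused N-terminally to a polyhistidine tag and DsRed, were expressed in E. coli BL21-CodonPlus and purified on Ni–NTA. A custom Agilent array was made double-stranded by primer extension with Cy5-dUTP and blocked with 2% BSA. It was incubated with 200 nM protein in PBS, 2% BSA, salmon testes DNA and 50 µM zinc acetate at 25 °C for 1 h, then washed. The binding signal is per-feature fluorescence intensity (arbitrary units) read on an Axon 4000B scanner.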

| Sequence | binding signal |
| --- | --- |
| ATATGATTATGTGATAATGTTTGAGAGTACAAACAAATGACGGAGTCACCTAGTGCAG | 19000 fluorescence intensity (a.u.) |
| CAACGCCTGTAATTGCTCCTCCTGGCATGCAAGCCTTGTCCGGAGTCACCTAGTGCAG | 5050 fluorescence intensity (a.u.) |
| ATAACTTTTAATTTAAGCTAATTTTATTTCTGCCGGACATCGGAGTCACCTAGTGCAG | 19600 fluorescence intensity (a.u.) |
| TATATTTAATTATTGATTTGATGTAACCAATTTAGTATTACGGAGTCACCTAGTGCAG | 23400 fluorescence intensity (a.u.) |
| TTTGATCAAAATCAAAACGTCTTATAACCTGAAACGGAGGCGGAGTCACCTAGTGCAG | 4210 fluorescence intensity (a.u.) |
| ACTGATTGATTTGGAAGGAGAGAAATACTATGTTGGGTTTCGGAGTCACCTAGTGCAG | 63700 fluorescence intensity (a.u.) |
| AATTAATTGTCTGATCAGTGATCTTTATTAACTGTCGACGCGGAGTCACCTAGTGCAG | 28400 fluorescence intensity (a.u.) |
| CTCTGATAGATTGCGACCTTCTTGTTGTTTAACAACGTTACGGAGTCACCTAGTGCAG | 54000 fluorescence intensity (a.u.) |
| GGTATTACTGACTGGATTACCATGTGTGCGTCACATCGGACGGAGTCACCTAGTGCAG | 6490 fluorescence intensity (a.u.) |
| ATCAATTCAAATTTAAATTTTGATGAAACTCTTCGAAATCCGGAGTCACCTAGTGCAG | 14400 fluorescence intensity (a.u.) |
| TTCCGGTTCCTGATTGCTTGCTCCACCGATTGACCGATCGCGGAGTCACCTAGTGCAG | 18100 fluorescence intensity (a.u.) |
| TATGACAGGTGGGATTAGGTATTAATAGTGTAGTATGTAACGGAGTCACCTAGTGCAG | 8510 fluorescence intensity (a.u.) |
| GATTTAAACTGAAACGAACAGATTCTTTGTTCTTTGCATACGGAGTCACCTAGTGCAG | 9800 fluorescence intensity (a.u.) |
| AGCCAATCAGAATCCAAATAAAACATTCTTGCAGCAGGCGCGGAGTCACCTAGTGCAG | 15900 fluorescence intensity (a.u.) |
| GTGGCTGTGATTGTGTGATTGTGTACCTGTTTGTAGTGAACGGAGTCACCTAGTGCAG | 20500 fluorescence intensity (a.u.) |
| GATCTGATTGAGACATATCTGAAAATAATTTGCACGCAGACGGAGTCACCTAGTGCAG | 30600 fluorescence intensity (a.u.) |
| GTGCTAATATAATTTAAATAACTAGTTTGACGGACAAATCCGGAGTCACCTAGTGCAG | 10800 fluorescence intensity (a.u.) |
| CCTGTTAAATTGATCTGCCCTGATTAATTGACCCACCGACCGGAGTCACCTAGTGCAG | 38100 fluorescence intensity (a.u.) |
| TACTAATTACTACTAACCGTTAAAAGTAGCCGCCGGTTAACGGAGTCACCTAGTGCAG | 17800 fluorescence intensity (a.u.) |
| TCAATTAATATATAATTGGCATTGGGTTTGATCATCTCTGCGGAGTCACCTAGTGCAG | 50700 fluorescence intensity (a.u.) |
| AGCTTTTCAGACTGAAAATGTAATAGACAACCTTATCAGACGGAGTCACCTAGTGCAG | 3810 fluorescence intensity (a.u.) |
| CGGGCTTCTTGATTTGCGGATTGTTGTTGTGGATCGCCAGCGGAGTCACCTAGTGCAG | 5040 fluorescence intensity (a.u.) |
| AATCTCAAATTGAATCCATTTTATTTGATGACGATTTATTCGGAGTCACCTAGTGCAG | 9810 fluorescence intensity (a.u.) |
| GTTAGTAATGTTGATTAGTGCATGGCTTATTTGGTTGCACCGGAGTCACCTAGTGCAG | 15600 fluorescence intensity (a.u.) |
| TTATCGAACATACTAATTGACTCTCAGGGAGTCAAGGATCCGGAGTCACCTAGTGCAG | 7680 fluorescence intensity (a.u.) |
| ACTCCACACACTGATCAACACTAATCAGCATGTACATTTGCGGAGTCACCTAGTGCAG | 4090 fluorescence intensity (a.u.) |
| GTTAAACTAATTTGAATTTGTTAGTACAGTTTGCATTTCACGGAGTCACCTAGTGCAG | 25500 fluorescence intensity (a.u.) |
| GGTTAATTATGCGAAAGAGAATCTTAATCCCAGGGGCTTTCGGAGTCACCTAGTGCAG | 17600 fluorescence intensity (a.u.) |

| Sequence | binding signal |
| --- | --- |
| GTAGTTAACCATTTAACCTGATGATGTGAGGACGAAAGAACGGAGTCACCTAGTGCAG | 4950 fluorescence intensity (a.u.) |
| ATATAATTATAATTTATTTTATTGTGACTTGATTTATCATCGGAGTCACCTAGTGCAG | 36400 fluorescence intensity (a.u.) |
| TCTGATTGGTACATGCTCACCTGGTTGGCTGGTTCTTCAGCGGAGTCACCTAGTGCAG | 53800 fluorescence intensity (a.u.) |
| CTTACGTGTAAATTGAAATTACATTGTAATTTACATTTGACGGAGTCACCTAGTGCAG | 34200 fluorescence intensity (a.u.) |
| CAAACGGGTAATTAACTGGGATTAATTTGCCATAAGCCGACGGAGTCACCTAGTGCAG | 53100 fluorescence intensity (a.u.) |
| TTGTAGATTTATACCTGTCCTAATCAGAGTATACTGTATTCGGAGTCACCTAGTGCAG | 3990 fluorescence intensity (a.u.) |
| TTTGGAAATTATCTATGAATTTACCTAGTTTCATCGTCCACGGAGTCACCTAGTGCAG | 4970 fluorescence intensity (a.u.) |
| CTTTGTCTTTGTTTCTTGTTGATTGCAGGATCAAATCAACCGGAGTCACCTAGTGCAG | 5330 fluorescence intensity (a.u.) |
| ACTATTGGAGTATGGTGCGTGATTGTCCACAATTTATTCACGGAGTCACCTAGTGCAG | 3150 fluorescence intensity (a.u.) |
| TCTGACCTGAAAGTCTCAATCAGACAGCTTTCGAAAAGGACGGAGTCACCTAGTGCAG | 4260 fluorescence intensity (a.u.) |
| CCTAATTAGTCCATGATTAGTCATAAGTACTACAATAACCCGGAGTCACCTAGTGCAG | 33900 fluorescence intensity (a.u.) |
| TTGATCTGATTAATTAACTGATCAGACGGGTCGACGGGACCGGAGTCACCTAGTGCAG | 55700 fluorescence intensity (a.u.) |
| CCACCTGTGATTGAAAACAATTACTTTTGAACATGCGCAGCGGAGTCACCTAGTGCAG | 55200 fluorescence intensity (a.u.) |
| CAAATTCCAATCATCTCCAAAACCACTTCGCAAATAAATTCGGAGTCACCTAGTGCAG | 17900 fluorescence intensity (a.u.) |
| ACAACAACAGCTTTGATCAATCAATCCATCAACTCAGGTTCGGAGTCACCTAGTGCAG | 11400 fluorescence intensity (a.u.) |
| ATGACTGATTTATGACAGCCGTGCATGTGTATTTGTGTACCGGAGTCACCTAGTGCAG | 55500 fluorescence intensity (a.u.) |
| AATGCTTGATTGCACTTCGCTGTTCAGTTCATCATGCCTACGGAGTCACCTAGTGCAG | 27400 fluorescence intensity (a.u.) |
| CAAATGTAATTTCGCACTATTCTTATCTAATGTTTGACATCGGAGTCACCTAGTGCAG | 4370 fluorescence intensity (a.u.) |
| AGGATCAAAATTGCATGATTTTGTATAGTTTAGGGATGAACGGAGTCACCTAGTGCAG | 3210 fluorescence intensity (a.u.) |
| TAAACTTAATTTTAAAATCATAATTCAGAAATGTGGTGAACGGAGTCACCTAGTGCAG | 30500 fluorescence intensity (a.u.) |
| GTTGATTAGCATATATTATTGGTTGCATGTTAGGCTTCCACGGAGTCACCTAGTGCAG | 54700 fluorescence intensity (a.u.) |
| CCTAATTAATCCATGATTAGTCATAAGTGTTACAATAATCCGGAGTCACCTAGTGCAG | 55500 fluorescence intensity (a.u.) |
| GTATTAATCACATTTCATTTCAACTTTTGATTCTGATATGCGGAGTCACCTAGTGCAG | 5200 fluorescence intensity (a.u.) |
| ACACTAATTAGGGAGATAATCTCTCTTGTGGTGTTTGTGTCGGAGTCACCTAGTGCAG | 52300 fluorescence intensity (a.u.) |
| TGCATGAATTGATCAACAAGACAAAAGTTACAAAACATGTCGGAGTCACCTAGTGCAG | 4160 fluorescence intensity (a.u.) |
| TACAATTGATTATGTAAAGTTTGTGTCTTGTACTAGAGGGCGGAGTCACCTAGTGCAG | 43900 fluorescence intensity (a.u.) |
| CTAGATGATTGGCTATCATCACCTGTTCACAATCTTATGTCGGAGTCACCTAGTGCAG | 61900 fluorescence intensity (a.u.) |

From paper PMC7819943, “Rice protein-binding microarrays: a tool to detect cis-acting elements near promoter regions in rice”
